This is one part of a sample in which hits are shown more often than they occur.
DAT uptake mod: changed hDAT dopamine uptake under cocaine IC80, either direction, primary screen, cocaine antagonist project, cell-based, LLC-PK1 hDAT, [14C]-dopamine uptake, MLSMR. LLC-PK1 hDAT cells, [14C]-dopamine uptake with cocaine IC80; actives deviate in either direction. B-score at 10 µM. 110,000 compounds, 1.3% hits. AID 449768, 2010. Sodium-dependent dopamine transporter (Homo sapiens), Q01959;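 active = Z score or B-score, a plate-position-corrected score, falls beyond the plate's 99.7% confidence bounds, in either direction; inactive = both scores lie inside the 99.7% bounds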
D1 allo mod: D1 CRE-luciferase signal change, two-sided – cell-based, HEK293 D1, dopamine EC30, D1 allosteric modulator project, primary screen; dopamine EC30 potentiation; actives deviate in either direction; 58,000 compounds, 5.9% hits; D(1A) dopamine receptor (Homo sapiens), P21728; B-score at 10 µM;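 active = luminescence count or its row- and column-corrected plate score outside the 99.7% band of the plate's sample wells, on either side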
Target sequence (P21728 whole entry, looked up): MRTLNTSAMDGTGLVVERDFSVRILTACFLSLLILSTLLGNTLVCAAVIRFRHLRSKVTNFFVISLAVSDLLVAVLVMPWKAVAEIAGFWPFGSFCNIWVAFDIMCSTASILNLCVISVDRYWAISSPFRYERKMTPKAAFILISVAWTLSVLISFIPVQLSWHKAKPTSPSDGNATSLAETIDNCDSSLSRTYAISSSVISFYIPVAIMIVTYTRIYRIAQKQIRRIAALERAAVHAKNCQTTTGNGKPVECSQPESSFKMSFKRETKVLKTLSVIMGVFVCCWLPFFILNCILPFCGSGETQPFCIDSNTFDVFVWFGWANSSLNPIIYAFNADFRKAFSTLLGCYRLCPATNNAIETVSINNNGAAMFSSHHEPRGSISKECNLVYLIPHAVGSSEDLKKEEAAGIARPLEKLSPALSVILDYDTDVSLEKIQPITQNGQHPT
EphB4 antag: EphB4-ephrin-B2 interaction antagonists, primary screen, biochemical, TNYL-RAW peptide probe, fluorescence polarization; EphB4 LBD / TNYL-RAW-Alexa532 peptide; 97,000 compounds, 0.15% hits; inhibition, % at 7 µM; Ephrin type-B receptor 4 (Homo sapiens), P54760;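 active = inhibition above the screen-wide mean inhibition plus 3 SD, cut at about 15% in these data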
D1 mod confirm: D1 receptor positive allosteric modulators, retest, confirmation, cell-based, HEK293 D1, CRE-luciferase, duplicate; shares compounds with D1 allo mod; dopamine EC30 potentiation; hits give high values; 2,200 compounds, 88% hits; luminescence at 10 µM;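 active = luminescence in either of two replicates above the same-plate mean plus 3 SD of the low-dose dopamine control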
D1 ag no DA: D1 receptor agonism without dopamine, confirmation, mechanism study for D1 allosteric modulator project, cell-based, HEK293 D1, CRE-luciferase, secondary assay 1; shares compounds with D1 allo mod; luminescence, no dopamine; hits give high values; luminescence at 10 µM; 1,900 compounds, 0.8% hits; in the data active = luminescence above about 3900
Isoprot counter: counter-screen for D1 modulators: isoproterenol response in HEK293 cells | shares compounds with D1 allo mod | HEK293 D1 CRE-luciferase, isoproterenol EC30 counter-screen | calls only at 10 µM | 2,200 compounds, 63% hits;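 active = luminescence in either replicate above plate mean of wells with a partly effective reference agonist dose plus 3 SD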;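 note: isoproterenol raises cAMP through native beta-adrenoceptor Gs so signal bypasses D1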
A number is an active result; i = inactive; nt = no result given; + = active, no number; [ ] = dose if it differs, or a comment.

SMILES | DAT uptake mod | D1 allo mod | EphB4 antag | D1 mod confirm | D1 ag no DA | Isoprot counter
O=C(O)C[C@H]1c2cc(F)ccc2S(=O)(=O)N1C1CCN(Cc2ccccc2)CC1 | i | nt | nt | nt | nt | nt
Cc1ccccc1OCCCC(=O)NCc1ccco1 | i | nt | i | nt | nt | nt
CCOc1cccc2cc(C(=O)NCc3cccnc3)c(=O)oc12 | i | i | i | nt | nt | nt
COc1ccc(-c2ccc(SCC(=O)NCc3ccco3)nn2)cc1OC | i | 15 | i | 17224 | nt | +
COc1ccc(N2Cc3cccc(C(=O)NC(C)CCc4ccco4)c3C2=O)cc1 (stereo unspecified) | i | 3.4 | i | 11280 | i | +
COc1ccc(C(=O)CSc2nc(SC)ns2)cc1OC | i | 8.4 | i | 17700 | i | +
CCOC(=O)c1cccnc1SCc1cc(=O)n2ccccc2n1 | i | 4.4 | i | 10728 | i | +
CCOC(=O)Cc1c(C)nc2c(-c3ccc(OC)cc3)c(C)nn2c1C | i | nt | i | nt | nt | nt
O=C1c2ccccc2C(O)N1c1ccc(Cl)cc1 (stereo unspecified) | i | i | i | nt | nt | nt
COc1ccc(C(=O)n2nc(-c3ccccc3)nc2N)cc1OC | i | 6.13 | i | 15096 | i | +
NC(=O)CC(NC(=O)Cc1ccc(Br)cc1)c1ccc(NCc2ccc(F)c(F)c2)c([N+](=O)[O-])c1 (stereo unspecified) | i | nt | nt | nt | nt | nt
CC(C)CNc1oc(-c2ccc(F)cc2)nc1C#N | i | 13 | i | 14732 | i | +
COC(=O)c1cc(NC(=O)CN(c2ccc(OC)cc2)S(=O)(=O)c2ccc(F)cc2)ccc1Cl | i | nt | i | nt | nt | nt
COC(=O)c1oc2ccc(Br)cc2c1NC(=O)CN1CCN(C)CC1 | i | i | i | nt | nt | nt
CCOc1ccc2nc(NC(=O)C3CCN(S(=O)(=O)c4cnc[nH]4)CC3)sc2c1 | i | i | i | nt | nt | nt
COC(=O)[C@@H]1C[C@@H]2CC[C@@H](O)C[C@@H]2N1Cc1ccccc1OS(=O)(=O)c1ccc(C)cc1 | i | nt | nt | nt | nt | nt
CCOC(=O)c1cc(CC)sc1NC(=O)COC | i | 12 | i | 17728 | i | +
N#Cc1nc(N2CCCCC2)nc(N2CCOCC2)n1 | i | 7.5 | i | 9460 | nt | +
CCC(C)NC(=O)N[C@@H](CCSC)C(=O)OC (stereo partly specified) | i | nt | i | nt | nt | nt
Cc1ccc(-c2csc3ncnc(Sc4nnc(CN5CCCCCC5=O)o4)c23)cc1 | i | i | i | nt | nt | nt
COc1cccc(N2CCN(Cc3nc(N)nc(Nc4ccccc4OC)n3)CC2)c1 | i | i | i | nt | nt | nt
CC(=NCc1ccco1)c1c(O)n(C2CCCCC2)c(=O)[nH]c1=O | i | 11.4 | i | 14172 | i | +
C=CCNc1nc(N)c(C(=O)c2ccc3c(c2)OCO3)s1 | i | 18 | i | 14852 | i | +
CC(O)[C@@H](C(=O)N1CCNCC1)n1cc(CCCCN)nn1 (stereo partly specified) | i | nt | nt | nt | nt | nt
O=C(NCc1nc2ccccc2[nH]1)C1=C[C@H](c2coc3ccccc3c2=O)C[C@H](OCc2ccc(CO)cc2)O1 | i | nt | nt | nt | nt | nt
SMILES | DAT uptake mod | D1 allo mod | EphB4 antag | D1 mod confirm | D1 ag no DA | Isoprot counter
Cc1ccccc1S(=O)(=O)c1c(C)cc(-c2ccccc2)[nH]c1=O | i | nt | i | nt | nt | nt
O=S1(=O)[C@H]2C[C@@H]3C=C[C@]2(CN1Cc1ccc(C(F)(F)F)cc1)O3 | i | nt | nt | nt | nt | nt
CCOC(=O)Nc1c(C)n(C)n(-c2ccccc2)c1=O | i | i | nt | nt | nt | nt
CCC(=O)N1CC2(CC(c3cccc(NC(=O)COc4ccc(Cl)cc4)c3)=NO2)C[C@@H]1C(N)=O (stereo partly specified) | i | nt | nt | nt | nt | nt
CCOc1cc(C2C(C#N)=C(N)Oc3n[nH]c(-c4ccccc4)c32)ccc1O (stereo unspecified) | i | 3.8 | i | 5848 | i | i
CCOC(=O)N1CCN(C(=O)CNS(=O)(=O)c2cccs2)CC1 | i | i | i | nt | nt | nt
c1ccc(-c2nc(N3CCCCC3)nc3ccccc23)cc1 | i | nt | i | nt | nt | nt
CCOc1nc(Nc2ccc(OC)c(Cl)c2)nc(N2CCN(c3ccc(OC)cc3)CC2)n1 | i | nt | i | nt | nt | nt
COc1ccc(OC)c(C2=Nn3c(nnc3C3CCCCC3)SC2)c1 | i | 16 | i | 17128 | nt | +
FC(F)(F)c1cc(-c2ccco2)nc(-n2nc(C(F)(F)F)cc2C2CC2)n1 | i | 5.3 | i | i | i | +
O=C(NCc1ccco1)c1ccc(Cn2c(=O)c3ccccc3n(Cc3ccc(Cl)cc3)c2=O)cc1 | i | nt | i | nt | nt | nt

Source: PubChem BioAssay (several laboratories)
